Shown are actives, neighbours in structure and some others; about 3.1% of the full set was active somewhere.
A549 tox-1 – kills or reduces viability of A549 cells in Nrf2 counter-screen; A549 ARE-Fluc cells, CellTiter-Fluor viability, 18-24 h; 0.16% of 390,000 active; Potency, µM (top dose mostly 46 µM), for inactives: at the highest dose activity change, negative = cytotoxicity, usual class: inhibitors; AID 504648; further: on the % scale 0 is the no-effect control and ±100 the full control effect
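Cytotoxicity counterscreen: CellTiter-Fluor fluorescence was measured in A549 ARE_Fluc cells after 18-24 h of compound exposure in a concentration series. The subsequent BugLite luminescent read reports ARE-luciferase activity.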
rTrxR1 inhibitor – blocks rat thioredoxin reductase 1 | O89049 | recombinant rTrxR1, NADPH fluorescence consumption, selenite substrate | Potency, µM (series often up to 114 µM), for inactives: at the highest dose activity change, negative = inhibition, hits mostly inhibitors | 1% of 390,000 active | AID 588453; further: on the % scale 0 is the no-effect control and ±100 the full control effect; nearly all actives have a fitted effect of over 65% in size
Target sequence (O89049 whole entry, looked up): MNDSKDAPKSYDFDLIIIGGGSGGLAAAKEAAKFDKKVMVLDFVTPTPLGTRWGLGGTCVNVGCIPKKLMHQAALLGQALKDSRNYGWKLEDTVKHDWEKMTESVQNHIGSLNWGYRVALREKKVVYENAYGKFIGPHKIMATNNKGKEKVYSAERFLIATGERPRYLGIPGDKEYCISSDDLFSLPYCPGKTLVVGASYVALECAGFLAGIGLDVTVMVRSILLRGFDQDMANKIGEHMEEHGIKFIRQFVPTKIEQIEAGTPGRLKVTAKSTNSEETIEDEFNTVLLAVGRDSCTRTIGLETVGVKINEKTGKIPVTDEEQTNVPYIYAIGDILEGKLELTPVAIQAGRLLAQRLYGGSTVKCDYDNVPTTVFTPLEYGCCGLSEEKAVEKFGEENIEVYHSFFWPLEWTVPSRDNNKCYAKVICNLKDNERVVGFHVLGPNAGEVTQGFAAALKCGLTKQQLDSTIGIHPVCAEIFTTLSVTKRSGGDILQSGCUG
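Rat TrxR1 (90 nM in the dispensed reagent) was pre-reduced with 400 uM NADPH for 5 min at room temperature, then incubated with compound for 15 min. After 400 uM selenite was added, NADPH fluorescence (Ex 340/Em 450 nm) was followed for 8 min.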
Nrf2 block – inhibitors of Nrf2 signaling; Potency, µM (titrated, usually from 46 µM), for inactives: at the highest dose activity change, negative = inhibition, hits mostly inhibitors; AID 504444; 2.1% of 360,000 active; A549 ARE-Fluc reporter, luciferase luminescence, 18-24 h; further: on the % scale 0 is the no-effect control and ±100 the full control effect; nearly all actives have a fitted effect of over 60% in size
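Nrf2 function is reported as luminescence of an ARE-controlled luciferase in A549 cells. Compounds were tested at several concentrations, and a CellTiter-Fluor read on the same wells flagged cytotoxicity.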
TrxR1 substrate – is turned over as a substrate by rat TrxR1; O89049; purified TrxR1 substrate turnover, NADPH consumption readout; Potency, µM (top dose mostly 114 µM), without a hit: top-dose activity change, negative = substrate turnover; 0.01% of 390,000 active; further: on the % scale 0 is the no-effect control and ±100 the full control effect; nearly all actives have a fitted effect of over 50% in size
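Rat TrxR1, dispensed at 90 nM, was prereduced with 400 uM NADPH (final) for 5 min at ~22 deg C, then incubated with compound 15 min before 400 uM selenite. A first-read NADPH fluorescence drop versus no-compound background flagged substrates.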
IDH1 R132H inh – human IDH1 R132H inhibition. O75874. 0.093% of 390,000 active. IDH1-R132H enzyme, NADPH consumption, diaphorase/resazurin fluorescence. Potency, µM (highest dose often 76.6 µM), inactives show at the top dose activity change, negative = inhibition, usual class: inhibitors. AID 602179; further: on the % scale 0 is the no-effect control and ±100 the full control effect; nearly all actives have a fitted effect of over 65% in size
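IDH1-R132H (0.5 ug/mL dispensed) in pH 7.5 Tris buffer was preincubated 30 min with compound, then given a substrate mix of 0.016 mM NADPH and 2 mM alpha-KG for 80 min at room temperature; remaining NADPH was read by diaphorase/resazurin fluorescence.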
Mito fusion act – inhibitors of mitochondrial division or activators of mitochondrial fusion. S. cerevisiae fusion-defective mutant growth rescue, CellTiterGlo 48 h. 0.23% of 320,000 active. Potency, µM (highest dose often 46.1 µM), inactives show top-dose growth rescue (activation), usual class: activators; further: % of control where 0% means no effect; nearly all actives have a fitted effect of over 45% in size
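Temperature-sensitive fusion-defective S. cerevisiae (e.g. fzo1-1, mgm1-5) were grown with compound in YPEG medium (3% ethanol, 3% glycerol) for 48 hours at 37C. Growth rescue was measured as viability by CellTiterGlo luminescence after 10 minutes at ambient.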
FLuc enzyme inh – firefly luciferase inhibition, Nrf2 hit validation | purified firefly luciferase, luminescence inhibition | Potency, µM (highest dose often 57.5 µM), without a hit: at the top dose activity change, negative = inhibition, most hits filed as inhibitors | shares compounds with Nrf2 block | 4% of 1,400 active; further: on the % scale 0 is the no-effect control and ±100 the full control effect; nearly all actives have a fitted effect of over 65% in size
A549 tox-2 – toxic to A549 ARE-Fluc cells in Nrf2 counterscreen; shares compounds with Nrf2 block; A549 ARE-Fluc cells, cytotoxicity counterscreen; Potency, µM (doses to about 46.1 µM), without a hit: at the top dose activity change, negative = cytotoxicity, actives largely listed as inhibitors; 2% of 1,400 active; AID 720523;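 further: cells exposed to compounds for 18 to 24 hours; on the % scale 0 is the no-effect control and ±100 the full control effect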
ARE-Fluc inh – confirmation of Nrf2 inhibitors in A549 ARE reporter cells; 74% of 1,400 active; AID 720524; Potency, µM (doses to about 46.1 µM), for the others: at the top dose activity change, negative = inhibition, most hits filed as inhibitors; A549 ARE-firefly luciferase reporter, luminescence; shares compounds with Nrf2 block; further: on the % scale 0 is the no-effect control and ±100 the full control effect; nearly all actives have a fitted effect of over 65% in size
Starred values were filed as active, the others as inactive; [ ] = another dose, or the depositor's remark. The call rests on the fitted dose curve; in most records, active means well fitted curve in the direction sought with a large enough effect; inconclusive means small, poorly fitted or top-dose-only effect, or another doubt; inactive means no such curve, though single readings can be large; an effect the other way counts as inactive or inconclusive. Potency means the concentration at half of the fitted maximal effect.

`COC1(C(F)(F)F)NC(=O)N(c2ccc(F)cc2)C1=O` (stereo unspecified) gave A549 tox-1 -0.4%, rTrxR1 inhibitor 16.4%, Nrf2 block -14.6%, TrxR1 substrate 4.6% and IDH1 R132H inh 6.1%.
For Cc1cc(C)n2ncc(C(=O)NC(C)C)c2n1 the results were A549 tox-1 11.7% and Nrf2 block -4.3%.
Screening COc1ccc(CCNC(=O)CCCn2c(=O)c3ccccc3n(CC(=O)Nc3cccc(C)c3)c2=O)cc1OC returned A549 tox-1 -15.7%, rTrxR1 inhibitor 18.2%, Nrf2 block -5.7%, TrxR1 substrate 8.4% and IDH1 R132H inh -8.1%.
O=C(NCc1ccc2c(c1)OCO2)c1ccc2c(=O)n(C3CCCC3)c(=O)[nH]c2c1 was read as A549 tox-1 inconclusive, rTrxR1 inhibitor 19.3%, Nrf2 block 8.2µM*, TrxR1 substrate 5.5%, IDH1 R132H inh 3.2%, Mito fusion act 2.3%, FLuc enzyme inh -0.4%, A549 tox-2 -8.6% and ARE-Fluc inh 0.231µM*.
For O=NN(CCc1ccncc1)c1ccc(OCc2ccccc2)cc1 the results were A549 tox-1 -18.9%, rTrxR1 inhibitor 18.9%[57.1 µM], Nrf2 block 6.51µM*, TrxR1 substrate -2.8%[57.1 µM], IDH1 R132H inh 3.4%, Mito fusion act -10.2%, FLuc enzyme inh -27.9%, A549 tox-2 -2.9% and ARE-Fluc inh 5.8µM*.
For Cc1ccc(-c2cn(-c3ccccc3)c3[n+]2CCCS3)cc1 the results were A549 tox-1 inconclusive, rTrxR1 inhibitor 22.6%[57.1 µM], Nrf2 block 4.61µM*, TrxR1 substrate 15.9%[57.1 µM], IDH1 R132H inh 0.8%, Mito fusion act 6.8%, FLuc enzyme inh 2.4%, A549 tox-2 -4.7% and ARE-Fluc inh 6.51µM*.
COc1ccc(CC(=O)Nc2cc(S(=O)(=O)N3CCCCC3)ccc2C)cc1OC was read as A549 tox-1 inconclusive, rTrxR1 inhibitor 14.6%[57.1 µM], Nrf2 block 4.11µM*, TrxR1 substrate -18.6%[57.1 µM], IDH1 R132H inh 2.2%, Mito fusion act -6.9%, FLuc enzyme inh 0.7%, A549 tox-2 -6.2% and ARE-Fluc inh 7.31µM*.
For CCS(=O)(=O)c1ncc(Cl)c(C(=O)Nc2ccccc2OC)n1 the results were A549 tox-1 -16.4%, rTrxR1 inhibitor inconclusive, Nrf2 block inconclusive, TrxR1 substrate 0.7%, IDH1 R132H inh 14.4% and Mito fusion act -9.3%.
Screening CCN(CC)S(=O)(=O)c1ccc(/C=C/C(=O)Nc2ccc(Br)cc2F)cc1 returned A549 tox-1 -2.9%, rTrxR1 inhibitor -12.2%, Nrf2 block 9.2µM*, TrxR1 substrate -7.3%, IDH1 R132H inh -5.2%, Mito fusion act -3.6%, FLuc enzyme inh -8.7%, A549 tox-2 -1.7% and ARE-Fluc inh 4.61µM*.
Cc1cc(Cl)c(S(=O)(=O)N2CCN(c3ccc(F)cc3)CC2)cc1OCC(=O)NC1CCCCC1 was read as A549 tox-1 -28.0%, rTrxR1 inhibitor 11.1%, Nrf2 block 0.291µM*, TrxR1 substrate -3.5%, IDH1 R132H inh -0.1%, Mito fusion act 4.3%, FLuc enzyme inh 0.7%, A549 tox-2 -27.0% and ARE-Fluc inh 0.731µM*.
Screening CN(c1ccccc1)S(=O)(=O)c1ccc(Cl)c(C(=O)Nc2ccncc2)c1 returned A549 tox-1 1.2%, rTrxR1 inhibitor 15.2%, Nrf2 block 8.2µM*, TrxR1 substrate -2.8%, IDH1 R132H inh -4.8%, Mito fusion act 8.4%, FLuc enzyme inh 1.3%, A549 tox-2 0.7% and ARE-Fluc inh inconclusive.
Screening CC(=O)C12OC(C)(C)OC1CC1C3CCC4=CC(=O)C=CC4(C)C3(F)C(O)CC12C (stereo unspecified) returned A549 tox-1 12.8%, rTrxR1 inhibitor 30.0%, Nrf2 block 0.0082µM*, TrxR1 substrate 4.1%, IDH1 R132H inh -0.6%, FLuc enzyme inh 0.2%, A549 tox-2 -11.8% and ARE-Fluc inh 0.0065µM*.
For Cc1nnsc1C(=O)NC1CCCc2c1cnn2-c1ccc(F)cc1F (stereo unspecified) the results were A549 tox-1 -18.1%, rTrxR1 inhibitor 6.8%, Nrf2 block 1.16µM*, TrxR1 substrate -0.6%, IDH1 R132H inh 4.0%, Mito fusion act -1.2%, FLuc enzyme inh -14.6%, A549 tox-2 -8.9% and ARE-Fluc inh 3.66µM*.
`CC(=O)N1c2ccc(S(=O)(=O)N3CCC(C(=O)Nc4cccc(C)n4)CC3)cc2CC1C` (stereo unspecified) gave A549 tox-1 -15.3%, rTrxR1 inhibitor inconclusive, Nrf2 block 1.46µM*, TrxR1 substrate -14.2%, IDH1 R132H inh 5.0%, Mito fusion act 7.2%, FLuc enzyme inh 0.0%, A549 tox-2 -8.2% and ARE-Fluc inh 5.8µM*.
Screening CCOc1cc(C)cc2oc(=O)cc(-c3ccccc3)c12 returned A549 tox-1 -2.0%, rTrxR1 inhibitor 14.8%, Nrf2 block inconclusive, TrxR1 substrate -7.2%, IDH1 R132H inh 6.0% and Mito fusion act 11.1%.
For COc1ccc(CNC(=O)c2ccc(NC(=O)N3CCSc4ccccc43)cc2)cc1 the results were A549 tox-1 -2.6%, rTrxR1 inhibitor 15.4%, Nrf2 block -5.7%, TrxR1 substrate 1.8% and IDH1 R132H inh -14.8%.
Nc1nc(Cl)cc(N2CCC(c3cc(-c4ccc(Cl)cc4)n[nH]3)CC2)n1 was read as A549 tox-1 inconclusive, rTrxR1 inhibitor 5.3%, Nrf2 block 8.2µM*, TrxR1 substrate -0.6%, IDH1 R132H inh 6.3%, Mito fusion act -19.8%, FLuc enzyme inh -19.2%, A549 tox-2 -21.4% and ARE-Fluc inh 18.4µM*.
`O=C1c2oc3ccccc3c(=O)c2C(c2cccc(O)c2)N1Cc1ccc(F)cc1` (stereo unspecified) gave A549 tox-1 2.2%, rTrxR1 inhibitor 26.0%, Nrf2 block -1.7%, TrxR1 substrate -0.5% and IDH1 R132H inh -15.8%.

Screens from PubChem.
